Measurements from the supplement of paper PMC6555819.

Legend:
Assay in all cases: PBM binding z-score (relative to random genomic background probes); higher = stronger binding; sequences stand for … in GC…GCGATTGACAGCGTAGAATGAAGG
[1] = tested on: RARb homodimer (NR concentration 270 nM)
Outline: (§1)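 Regression normalization was applied to scanned fluorescence from custom Agilent 4×180K protein-binding microarrays. Before scanning, arrays were incubated 1 h with ligand-free nuclear receptor dimers, and binding was detected with antibodies against each partner (one per run). Binding z-scores use the random background probes as reference.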

[2] = tested on: RARg:RXRa (NR concentration 270 nM, RXRa partner concentration 90 nM)
Outline: as §1

[3] = tested on: RARg homodimer (NR concentration 270 nM)
Outline: as §1

[4] = tested on: RXRa DBDmut IVT, anti-RXR (DBD mutation: RXRa K156A/R161A, NR concentration 90 nM)
Outline: as §1

[5] = tested on: RXRa homodimer (NR concentration 180 nM)
Outline: as §1

[6] = tested on: THRa:RXRa (NR concentration 90 nM, RXRa partner concentration 90 nM)
Outline: as §1

[7] = tested on: THRa homodimer (NR concentration 90 nM)
Outline: as §1

[8] = tested on: VDR homodimer (NR concentration 270 nM)
Outline: as §1

Sequence	PBM binding z-score [1]	PBM binding z-score [2]	PBM binding z-score [3]	PBM binding z-score [4]	PBM binding z-score [5]	PBM binding z-score [6]	PBM binding z-score [7]	PBM binding z-score [8]
TGAATGAGGTAATAAGATCAGGGAACGTTGCAAA	-0.532	0.204	0.306	-1.15	0.365	0.991	-0.205	-0.404
ATATGTAGGTTACATCCGGGTTATTCAGGCTATG	1.32	1.65	1.4	1.14	1.84	2.18	1.08	0.79
CTAGAAAGGTCGGTTGAGGTGAGTATACGGATAA	2.53	2.76	2.97	1.01	2.5	4.81	1.71	1.05
ATATGTAGGCTAAGGGTCATTCAGGTTGGTTCGC	3.85	3.93	2.76	2.03	4.31	3.16	1.17	3.63
AGACAAAGTTCATCTAGGTAACGTAAGATATGCT	4.12	5.68	5.87	5.05	4.64	3.07	0.133	5.21
CGTCCAAGGTCAAAGGTCCGTGAAGAGATGACGG	3.99	6.31	6.35	3.54	6.84	3.99	2.24	2.87
CCTAGCAGGCCAATCTTGGTCACTCAAGGCTTGA	0.0668	-0.196	0.118	-0.0196	-0.417	0.909	-0.83	-0.655
AGTCAAAGTTCAGGACCAGGTAACGTAAAGCACG	3	4.41	4.51	2.84	2.91	3.14	0.673	1.72
ATCTCTAGGTAAAACTTCAGTGAATCCCGAGGAT	-0.785	0.396	0.43	-0.375	0.101	0.283	-0.319	-0.455
CCTACTGGGCCATTCTGAGGTCATTGATCATATG	3.32	3.38	1.96	1.23	2.4	4.22	4.5	3.8
ATCGAAAGTTCGACGAGGTGAGTATACACCGTTT	1.42	1.75	1.85	1.63	1.28	2.5	0.567	1.59
TGTCAAAGTTCAAACGTAACGTAAGTATCCACAC	3.89	5.71	6.15	4.86	5.15	2.12	-0.319	4.63
CCTAGCAGGCCATGGTCACTCAAGCATTTCGCTT	0.33	-0.134	0.141	-0.0842	-0.236	-0.37	-0.618	-0.529
AGAATGAGGTTATTAAGATGAGGGAATTGCGGTC	0.734	1.15	0.922	1.9	1.87	2.08	0.746	1.16
CCTGCTAGGTCAATGGTCAGTTAAAGCAGCTCGC	3.24	3.72	4.65	1.99	2.11	2.38	0.961	0.506
GCTTGTAGATCAAGGTAAAGAAAGACTAAGCTAA	-0.851	-0.145	-0.335	-0.256	-0.197	0.48	-0.807	-0.505
CCTAGTTGCTCAGGAGGTCACACACCGGATATGA	4.04	4.26	3.65	1.26	4.71	3.75	2.69	2.65
TCTATTAGTTGAAGGGTAACCGACGAGTCCGTTT	0.751	0.464	0.398	1.95	0.736	0.32	0.529	1.44
TAGCCTAGGTCAATCAGGGGCCAGTATAGAAAGC	3.1	5.75	4.13	0.358	2.51	3.22	0.496	0.332
GCGACTGGGGCATCACCAGGTTACCATAACTTAA	0.954	0.961	0.521	-0.237	0.427	1.92	0.551	-0.267
AGAATGAGGCTAAGATCAGGGAAACAGAATACAT	0.17	0.222	0.265	-0.309	-0.046	0.533	0.04	-0.208
CCGACTGGGGCAGAAAGGTCACCATACCATCCGG	5.15	5.42	5.69	-0.33	5.7	3.2	1.38	1.86
ACTAGTTGGTCAGCAGAGGTCACACACAATTCGG	5.13	5.03	5.13	1.14	5.43	4.52	2.95	3.3
CCTACTGGGCCAGCAGGTCATTGATATCAACGTT	2.26	2.03	1.62	-0.531	1.6	1.86	0.347	0.812
TTACGAAGGTGAGCTGAGGTCGTTGATCCAACTC	1.6	1.37	1.23	0.439	1.27	4.56	1.78	2.57
CGTCCAAGTTCAAAGGTCAGTGAAGAGATGACGG	4.6	7.24	6.28	4.85	8.41	3.84	0.506	5.47
CTCGAAAGGTCGGTTGAGATGAGTATACGGATAA	1.74	2.2	2.5	0.887	2.01	1.72	-0.23	0.738
ATATGTAGGTTACATCCGGGTCATACAGGCTATG	2.77	3.85	2.26	0.757	3.05	4.01	2.3	2.26
GCAGACAGGTGAAACGCAGGTACCTCAGGGTGGC	-0.353	0.0657	0.145	-0.949	0.343	0.295	-0.722	-0.935
